High-throughput results deposited in PubChem by National Center for Advancing Translational Sciences (NCATS).
Compounds with a hit are over-represented: about 3% of the library has one in this group of screens.
PLK1 PBD block = blocks phosphopeptide binding to human PLK1 polo-box domain; P53350; Plk1 PBD binding of FITC phosphopeptide, fluorescence polarization; Potency, µM, usual class: inhibitors; hit rate 2.8% among 360,000; AID 720504; also: series mostly up to about 57 µM; nearly all actives have a fitted effect of over 65% in size
GCN5L2 inh = GCN5L2 (KAT2A) acetyltransferase inhibition | Q92830 | GCN5L2 HAT assay, ThioGlo1 CoA-SH fluorescence | Potency, µM (series often up to 58.9 µM), actives largely listed as inhibitors | hit rate 0.21% among 390,000 | AID 504327
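Compounds, pin-transferred from DMSO stocks, meet 20nM GCN5L2 for 15 min before the reaction begins with H3(1-25) peptide (75uM) and acetyl-CoA (70uM). Thiol-reactive ThioGlo1 reports CoA release over 20 min at room temperature.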
USP1-UAF1 inh = inhibitors of human USP1/UAF1 deubiquitinase; recombinant USP1/UAF1, Ub-Rhodamine cleavage fluorescence; hit rate 0.23% among 390,000; Potency, µM (titrated, usually from 57.1 µM), actives largely listed as inhibitors; O94782; also: nearly all actives have a fitted effect of over 60% in size
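1 nM enzyme complex + cpd, 15 min RT; start with Ub-Rho 150nM final; kinetic fluorescence ex 480/em 540, 6 reads q60 s. Buffer 50mM HEPES pH 7.8, 0.5mM EDTA, 0.1 mg/ml BSA, 1mM TCEP, 0.01% Tween-20.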
TSG101-PTAP inh = blocks PTAP/TSG101 interaction to inhibit HIV-1 budding; 340,000 tested, under 10 active; Q99816; AID 493005; Potency, µM (top dose mostly 115 µM), most hits filed as inhibitors; Fluorescence polarization, FITC-PTAP peptide / Tsg101 binding; active = well fitted inhibition curve with a large enough effect in the main read-out, with a control signal flat, not every such curve was filed as active; inconclusive = small, poorly fitted or top-dose-only effect, or effect the other way, or a change in a side signal; inactive = no such curve, though single readings can be large or run the other way
Target sequence (Q99816 whole entry, looked up): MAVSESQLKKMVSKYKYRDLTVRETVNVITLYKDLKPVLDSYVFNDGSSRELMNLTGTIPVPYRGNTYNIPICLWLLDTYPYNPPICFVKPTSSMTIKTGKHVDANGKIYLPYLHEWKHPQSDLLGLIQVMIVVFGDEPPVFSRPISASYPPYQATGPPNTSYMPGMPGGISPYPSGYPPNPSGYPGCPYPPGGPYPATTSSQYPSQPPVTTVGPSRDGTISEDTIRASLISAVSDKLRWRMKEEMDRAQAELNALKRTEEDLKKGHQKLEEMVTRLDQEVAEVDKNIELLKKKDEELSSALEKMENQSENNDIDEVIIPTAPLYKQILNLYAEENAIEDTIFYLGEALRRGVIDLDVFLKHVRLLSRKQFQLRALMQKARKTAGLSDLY
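Fluorescence anisotropy tracks displacement of a FITC-tagged PTAP peptide (50 nM) from the Tsg101 binding domain (10 uM), following a 20 min room-temperature incubation at pH 7.5.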
VDR inh = vitamin D3 receptor (human) inhibition; Potency, µM, usual class: inhibitors; hit rate 0.93% among 400,000; VDR-SRC2-3 peptide fluorescence polarization, 2 h
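Inhibition of the VDR/SRC2-3 peptide interaction is quantified by fluorescence polarization. Compounds (23 nl, pintool) incubate with the reagents for 2 hours at ambient room temperature.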
Hits are given with their value; . = inactive; ? = inconclusive; / = not tested or not shown. Unless noted, calls follow the shape of the dose curve; as a rule, active = well fitted curve in the direction sought with a large enough effect; inconclusive = small, poorly fitted or top-dose-only effect, or another doubt; inactive = no such curve, though single readings can be large; an effect the other way counts as inactive or inconclusive.

SMILES	PLK1 PBD block	GCN5L2 inh	USP1-UAF1 inh	TSG101-PTAP inh	VDR inh
c1ccc2c(-c3cc(C4CCNCC4)[nH]n3)cccc2c1	.	.	.	.	.
COc1ccccc1-c1noc(-c2ccc(N3CCC(C)CC3)c([N+](=O)[O-])c2)n1	/	.	.	/	.
O=C(O)COc1ccc2c(c1)O/C(=C\c1ccco1)C2=O	24µM	.	.	.	.
COc1ccc2c(CCNC(=O)c3ccco3)c[nH]c2c1	.	.	.	.	.
CCCC(=O)Nc1ccc2nn(-c3ccc(OC)cc3)nc2c1	21µM	.	.	.	?
Cc1cc(F)ccc1NC(=O)c1cccnc1	.	.	.	.	.
Cc1ccc(Cc2ccc(C(=O)NNC(N)=S)o2)cc1	26.7µM	.	.	.	.
O=C(CSc1nnc(SCc2ccc(Cl)cc2)s1)N/N=C/c1ccc(C(=O)O)cc1	67µM	.	.	.	.
C[C@@H](C(=O)NNC(=O)c1ccc(Cl)cc1)N1C(=O)C2CC=CCC2C1=O (stereo partly specified)	.	.	.	.	.
CCOc1ccc(NC(=O)c2nc(S(=O)(=O)Cc3ccccc3F)ncc2Cl)cc1	/	.	.	/	?
COc1ccccc1NS(=O)(=O)c1cc(NC(=O)c2cc[n+]([O-])cc2)ccc1N1CCCC1	3µM	.	.	.	.
CCOc1ccccc1/C=C/c1nc2ccccc2[nH]c1=O	3.8µM	.	.	.	?
Cc1cc(C)c(OCC(=O)OCC(=O)N(C)C2CCS(=O)(=O)C2)c(C)c1 (stereo unspecified)	.	.	.	.	.
COc1cc(C(C2=C(O)CC(C)(C)CC2=O)C2C(=O)CC(C)(C)CC2=O)cc(OC)c1OC (stereo unspecified)	18.9µM	.	.	.	?
CC(C)(C)NC(=O)C(c1cccs1)N(Cc1ccc(F)cc1)C(=O)c1csnn1 (stereo unspecified)	27µM	.	.	.	.
Cc1ccc(-n2c(=S)[nH]c3sc4c(c3c2=O)CCC4)cc1	24µM	.	?	.	.
COc1ccc(-c2oc3ccccc3c(=O)c2O)cc1OC	/	32µM	/	/	.
Cc1ccc(N2C(S)=C(C#N)C(=O)NC23CCCCC3)cc1	.	.	.	.	32µM
CCC(c1nnc(SCC(=O)NCCc2ccc(Cl)cc2Cl)o1)N(C)C (stereo unspecified)	27µM	.	.	.	.
Cc1nc2nc(NC(=O)c3cccc(Cl)c3)[nH]n2c(=O)c1Cc1ccccc1	/	.	.	/	.
COc1cccc(S(=O)(=O)N(C)C[C@H]2Oc3cc(Br)ccc3S(=O)(=O)N([C@@H](C)CO)C[C@H]2C)c1	.	/	18µM	/	/
CCOc1ccc(NC(=O)N(Cc2c[nH]c3ccccc23)C2CCCCCC2)cc1	/	.	.	/	.
O=C(NCc1ccccc1)N1CCN(c2ccc(Cl)c(Cl)c2)CC1	.	.	.	.	.
Cc1c(CCC(=O)NCCCn2ccnc2)c(=O)oc2cc3oc4c(c3cc12)CCCC4	.	.	.	.	.
Cc1cccc(N2C(S)=C(C#N)C(=O)NC2c2ccco2)c1 (stereo unspecified)	?	.	.	.	28.2µM
SMILES	PLK1 PBD block	GCN5L2 inh	USP1-UAF1 inh	TSG101-PTAP inh	VDR inh
O=C(Cn1c(SCc2cccc(F)c2)nc2cccnc21)Nc1ccc(F)c(Cl)c1	/	.	.	/	.
O=C(Nc1ccc2snnc2c1)Nc1cccc2ccccc12	29.9µM	.	.	.	.
O=C(On1c(-c2ccccc2)nc2ccccc2c1=O)c1ccco1	17µM	/	.	.	.
COc1ccc2c(c1)CCc1cn[nH]c1-2	27µM	.	.	.	?
CC(C)/C=C1\CC/C(=C\c2cccnc2)C1=O	.	.	.	.	.
O=C(Oc1coc(CSc2ncccn2)cc1=O)c1cccc([N+](=O)[O-])c1	?	.	.	.	.
Cc1cc(C)c2c(=O)n(CC(=O)Nc3cccc(F)c3)sc2n1	1.9µM	?	.	.	14µM
OCc1ccc(-c2ccc(-c3ccc(CO)s3)o2)s1	/	?	/	/	10µM
CCOc1ccc(NC(=O)C(=O)NCCN2CCN(S(=O)(=O)c3ccc(C)cc3)CC2)cc1	.	.	.	.	.
COc1cc([N+](=O)[O-])ccc1N=Nc1c(N)[nH]n(-c2ccccc2)c1=O	30µM	.	.	.	.
Cc1nn(CC(C)C)c(Cl)c1C(=O)NCC1CCCO1 (stereo unspecified)	.	/	.	/	/
Cc1cc(C)n(-c2cc(Cl)ccc2[N+](=O)[O-])n1	27µM	.	.	.	.
COc1cccc(NC(=O)Nc2nnc(Cc3ccccc3F)s2)c1	.	.	.	.	.
Cc1cc(C)n(CCC(=O)Nc2ccc(Cl)cc2)n1	/	.	.	/	.
S=C(c1c[nH]c2ccccc12)N1CCOCC1	15µM	.	.	.	.
CCOC(=O)C1CCN(Cc2ccc(O)c3ncccc23)CC1	27µM	.	.	.	.
S=C(NCCCN1CCOCC1)Nc1ccc(Nc2ccccc2)cc1	?	.	.	.	.
Cc1cccc(C)c1OCC(=O)N/N=C/c1ccc2c(c1)OCO2	.	13µM	.	.	.
CC(=O)OCC1=C(C(=O)O)N2C(=O)C(NC(=O)CCn3nc(C(F)(F)F)c(Br)c3C3CC3)C2SC1 (stereo unspecified)	?	.	.	.	40µM
Cc1cc2cc(CNC(=O)c3ccc(Br)o3)ccc2n1C	.	.	.	.	79µM
Cn1sc(=O)n(Cc2ccccc2)c1=O	/	20µM	/	/	5µM
O=C(NCc1ccncc1)c1ccc(Oc2ccccc2)cc1	11µM	.	.	.	.
O=C(Cn1ncn2c(cc3cc(F)ccc32)c1=O)NC1CCCCC1	/	.	.	/	.
Cc1ccc(S(=O)(=O)N(Cc2cc3ccccc3[nH]c2=O)c2cccc(C)c2)cc1	30µM	.	.	.	.
CN(C)C(=S)NCc1ccccc1	2.7µM	.	.	.	?
SMILES	PLK1 PBD block	GCN5L2 inh	USP1-UAF1 inh	TSG101-PTAP inh	VDR inh
O=C1NC(=O)C(c2cn(-c3ccccc3)nc2-c2ccc(F)cc2)N1 (stereo unspecified)	5.3µM	.	.	.	?
Cc1ccc(NC(=O)C2CCC(CNS(=O)(=O)c3cccs3)CC2)cc1C (stereo unspecified)	/	.	.	/	.
NC(=O)NC(=O)COC(=O)c1sc2ccccc2c1Cl	13µM	.	.	.	?
Cc1ccc(-n2nc(C)c(Sc3ccccc3[N+](=O)[O-])c2N)cc1	2.4µM	.	.	.	?
CCOc1ccc(CCNC(=O)CCc2c(C)nc3c(c(C)nn3-c3ccccc3)c2C)cc1OCC	/	.	.	/	.
N#Cc1c(C(F)(F)F)cc(-c2ccccc2)[nH]c1=O	.	.	.	.	.
C[C@H]1CN([C@@H](C)CO)C(=O)CCCn2nncc2CO[C@H]1CN(C)C(=O)Nc1ccc2c(c1)OCO2	.	/	.	/	/
Cc1ccc([N+](=O)[O-])cc1N=C1C(=O)Nc2ccccc21	.	.	.	.	25µM
O=C(O)C1=C(OCc2ccc(F)c(F)c2)C(=O)NCC1	27µM	.	.	.	79µM
COc1ccc([C@H]2CC(=O)C=C(c3ccc(F)nc3)C2)cc1OC	.	.	.	.	.
